The text below walks through data of PubChem BioAssay (EPA / NIEHS).

Calls of active or inactive are those of the source. The calls were made as follows: active = hit-call score of the fitted dose curve at least 0.9, where 1 is the maximum; inactive = score below 0.9.

Read-out in assay [1]: Monokine induced gamma interferon (MIG), CXCL9 (gene 4283)
Kind of assay: BSK_hDFCGF_MIG: BioMAP Diversity Plus: hDFCGF Assay for Monokine induced gamma interferon (MIG) Biomarker Activity (AID 2283063). The following applies: primary human foreskin fibroblasts; actives raise or lower the signal. The essentials: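 Fibroblasts (human foreskin, primary) dosed, 24 h, MIG by ELISA; fit bidirectional vs DMSO.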

Read-out in assay [2]: Matrix Metallopeptidase 1 (MMP1), MMP1 (gene 4312)
The assay can be described thus: BSK_hDFCGF_MMP1: BioMAP Diversity Plus: hDFCGF Assay for Matrix Metallopeptidase 1 (MMP1) Biomarker Activity (AID 2283064). The following applies: primary human foreskin fibroblasts; actives raise or lower the signal. An outline of the steps: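 Primary human foreskin fibroblasts exposed to chemicals for 24 h; MMP1 measured by ELISA. Cytotoxicity tracked by SRB staining in parallel cultures; bidirectional fit relative to DMSO.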

Read-out in assay [3]: Vascular cell adhesion molecule 1 (VCAM1), VCAM1 (gene 7412)
The assay can be described thus: BSK_hDFCGF_VCAM1: BioMAP Diversity Plus: hDFCGF Assay for Vascular cell adhesion molecule 1 (VCAM1) Biomarker Activity (AID 2283065).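 As to AC50: VCAM-1 protein level quantified by ELISA after 24 h chemical exposure.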 The settings on record: primary human foreskin fibroblasts; actives raise or lower the signal. An outline of the steps: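 ELISA read-out of VCAM-1 on human skin fibroblasts, 24 h post-dose; gain or loss of signal fitted bidirectionally against DMSO baseline.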

Read-out in assay [4]: Intercellular Adhesion Molecule 1 (ICAM1), ICAM1 (gene 3383)
Kind of assay: BSK_KF3CT_ICAM1: BioMAP Diversity Plus: KF3CT Assay for Intercellular Adhesion Molecule 1 (ICAM1) Biomarker Activity (AID 2283067). The settings on record: primary human keratinocytes with fibroblasts; actives raise or lower the signal. The essentials: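 ELISA readout of ICAM-1; KF3CT human skin co-culture (keratinocytes + foreskin fibroblasts), 24 h post-dose; gain/loss fit vs DMSO baseline.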

Read-out in assay [5]: Interferon-gamma inducible Protein 10 (IP10), CXCL10 (gene 3627)
The assay can be described thus: BSK_KF3CT_IP10: BioMAP Diversity Plus: KF3CT Assay for Interferon-gamma inducible Protein 10 (IP10) Biomarker Activity (AID 2283068). The settings on record: primary human keratinocytes with fibroblasts; actives raise or lower the signal. The essentials: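 ELISA read-out of IP-10 after 24 h chemical dosing of human skin primary co-culture (keratinocytes, foreskin fibroblasts). Gain or loss of signal relative to DMSO, bidirectional curve fit.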

Assay [6] can be described thus: BSK_KF3CT_SRB: Viability Assessment in the BioMAP Diversity Plus: KF3CT Assay (AID 2283069).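 Also: total protein by sulforhodamine B staining as a cytotoxicity measure; read 24 h after compound addition.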 The settings on record: primary human keratinocytes with fibroblasts. The essentials:
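Human keratinocyte and foreskin fibroblast co-culture exposed to chemical for 24 h. Total protein measured in parallel cultures by 0.1% sulforhodamine B staining after 10% TCA fixation, read at 560 nm; bidirectional fit relative to DMSO.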

Read-out in assay [7]: Interleukin-1 alpha (IL1a), IL1A (gene 3552)
The assay can be described thus: BSK_KF3CT_IL1a: BioMAP Diversity Plus: KF3CT Assay for Interleukin-1 alpha (IL1a) Biomarker Activity (AID 2283070). The settings on record: primary human keratinocytes with fibroblasts; actives raise or lower the signal. An outline of the steps: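 Primary human keratinocyte plus foreskin fibroblast co-culture, dosed and measured at 24 h in 96-well plates. IL-1a level quantified by ELISA; bidirectional fit relative to DMSO.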

Read-out in assay [8]: TIMP metallopeptidase inhibitor 2 (TIMP2), TIMP2 (gene 7077)
Kind of assay: BSK_KF3CT_TIMP2: BioMAP Diversity Plus: KF3CT Assay for TIMP metallopeptidase inhibitor 2 (TIMP2) Biomarker Activity (AID 2283071). The following applies: primary human keratinocytes with fibroblasts; actives raise or lower the signal. The essentials:
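Cells: human keratinocytes co-cultured with foreskin fibroblasts. Treat with chemical, 24 h. Measure TIMP-2 by ELISA; fit curves bidirectionally vs DMSO baseline.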

Read-out in assay [9]: Transforming growth factor beta 1 (TGFb1), TGFB1 (gene 7040)
Kind of assay: BSK_KF3CT_TGFb1: BioMAP Diversity Plus: KF3CT Assay for Transforming growth factor beta 1 (TGFb1) Biomarker Activity (AID 2283072). The settings on record: primary human keratinocytes with fibroblasts; actives raise or lower the signal. An outline of the steps:
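Primary human skin cells (keratinocytes, foreskin fibroblasts) were co-cultured, exposed to test chemical and sampled at 24 h. TGF-b1 levels were measured by ELISA and fitted bidirectionally relative to DMSO.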

Read-out in assay [10]: C-C motif chemokine 2 (Homo sapiens) (UniProt P13500)
Kind of assay: BSK_KF3CT_MCP1: BioMAP Diversity Plus: KF3CT Assay for Monocyte Chemoattractant Protein 1 (MCP1/CCL2) Biomarker Activity (AID 2283073). The following applies: primary human keratinocytes with fibroblasts; actives raise or lower the signal. The essentials: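 KF3CT skin co-culture (keratinocytes/foreskin fibroblasts), 24 h post-dose; MCP-1 by ELISA; gain/loss of signal fit bidirectionally vs DMSO baseline.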

Read-out in assay [11]: Matrix Metallopeptidase 9 (MMP9), MMP9 (gene 4318)
Kind of assay: BSK_KF3CT_MMP9: BioMAP Diversity Plus: KF3CT Assay for Matrix Metallopeptidase 9 (MMP9) Biomarker Activity (AID 2283074). The settings on record: primary human keratinocytes with fibroblasts; actives raise or lower the signal. An outline of the steps:
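Human keratinocyte and foreskin fibroblast co-culture exposed to chemicals for 24 h; MMP9 biomarker measured by ELISA, bidirectional fitting relative to DMSO; cytotoxicity tracked by SRB total protein staining in parallel cultures.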

Read-out in assay [12]: urokinase plasminogen activator (uPA), PLAU (gene 5328)
The assay can be described thus: BSK_KF3CT_uPA: BioMAP Diversity Plus: KF3CT Assay for urokinase plasminogen activator (uPA) Biomarker Activity (AID 2283075). The following applies: primary human keratinocytes with fibroblasts; actives raise or lower the signal. The essentials: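 Primary human keratinocyte/foreskin fibroblast co-culture exposed to chemical; uPA measured by ELISA at 24 h. Bidirectional fit versus DMSO, with parallel SRB total-protein staining for cytotoxicity.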

Read-out in another assay: CD40, CD40 (gene 958)
Kind of assay: BSK_LPS_CD40: BioMAP Diversity Plus: LPS Assay for CD40 Biomarker Activity (AID 2283076). The following applies: primary human HUVEC with PBMC; actives raise or lower the signal. An outline of the steps:
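ELISA readout of CD40 in HUVEC/PBMC co-culture (BSK_LPS system), 24 h post-dosing; bidirectional curve fit, DMSO baseline; parallel SRB total-protein staining for cytotoxicity.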

Read-out in assay [13]: Interleukin-8 (IL8), CXCL8 (gene 3576)
Kind of assay: BSK_LPS_IL8: BioMAP Diversity Plus: LPS Assay for Interleukin-8 (IL8) Biomarker Activity (AID 2283078). The following applies: primary human HUVEC with PBMC; actives raise or lower the signal. The essentials: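 HUVEC + PBMC co-culture, LPS-activated; test chemicals dosed, IL-8 read by ELISA at 24 h. Bidirectional curve fit vs DMSO baseline (gain or loss of signal).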

Assay [14] can be described thus: BSK_LPS_SRB: Viability Assessment in the BioMAP Diversity Plus: LPS Assay (AID 2283079).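 Also: total protein by sulforhodamine B absorbance as a cytotoxicity measure; measured one day after compound addition; fitted in both directions against DMSO so loss or gain of signal counts.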 The settings on record: primary human HUVEC with PBMC. An outline of the steps:
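HUVEC + PBMC co-culture, LPS-stimulated; compound 24 h. 10% TCA fix, 0.1% SRB stain, A560. Bidirectional fit vs DMSO.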

Read-out in assay [15]: Interleukin-1 alpha (IL1a), IL1A (gene 3552)
The assay can be described thus: BSK_LPS_IL1a: BioMAP Diversity Plus: LPS Assay for Interleukin-1 alpha (IL1a) Biomarker Activity (AID 2283080). The settings on record: primary human HUVEC with PBMC; actives raise or lower the signal. An outline of the steps: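 HUVEC/PBMC co-culture, LPS system; 24 h after dosing; IL-1a by ELISA; gain or loss of signal fitted bidirectionally vs DMSO baseline.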

Read-out in assay [16]: Monocyte Chemoattractant Protein-1 (MCP1), CCL2 (gene 6347)
The assay can be described thus: BSK_LPS_MCP1: BioMAP Diversity Plus: LPS Assay for Monocyte Chemoattractant Protein-1 (MCP1) Biomarker Activity (AID 2283081). The following applies: primary human HUVEC with PBMC; actives raise or lower the signal. An outline of the steps:
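ELISA read-out of MCP-1 after 24 h chemical dosing of a human umbilical vein endothelial cell/peripheral blood mononuclear cell co-culture stimulated with LPS. Gain or loss of signal fitted relative to DMSO controls.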

Read-out in assay [17]: Plasminogen activator inhibitor-1 (PAI1), SERPINE1 (gene 5054)
The assay can be described thus: BSK_hDFCGF_PAI1: BioMAP Diversity Plus: hDFCGF Assay for Plasminogen activator inhibitor-1 (PAI1) Biomarker Activity (AID 2283066). The following applies: primary human foreskin fibroblasts; actives raise or lower the signal. The essentials:
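Primary dermal fibroblasts (human foreskin), hDFCGF system; compound 24 h; PAI-1 by ELISA; bidirectional fit vs DMSO control.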

Read-out in assay [18]: E-selectin (Homo sapiens) (UniProt P16581)
Kind of assay: BSK_LPS_Eselectin: BioMAP Diversity Plus: LPS Assay for Eselectin Biomarker Activity (AID 2283077). The settings on record: primary human HUVEC with PBMC; actives raise or lower the signal. An outline of the steps:
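ELISA readout of E-selectin, 24 h post-dose, HUVEC + PBMC co-culture (LPS system). Gain or loss of signal vs DMSO baseline, bidirectional fit.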

E-selectin (Homo sapiens), sequence (P16581 whole entry, looked up): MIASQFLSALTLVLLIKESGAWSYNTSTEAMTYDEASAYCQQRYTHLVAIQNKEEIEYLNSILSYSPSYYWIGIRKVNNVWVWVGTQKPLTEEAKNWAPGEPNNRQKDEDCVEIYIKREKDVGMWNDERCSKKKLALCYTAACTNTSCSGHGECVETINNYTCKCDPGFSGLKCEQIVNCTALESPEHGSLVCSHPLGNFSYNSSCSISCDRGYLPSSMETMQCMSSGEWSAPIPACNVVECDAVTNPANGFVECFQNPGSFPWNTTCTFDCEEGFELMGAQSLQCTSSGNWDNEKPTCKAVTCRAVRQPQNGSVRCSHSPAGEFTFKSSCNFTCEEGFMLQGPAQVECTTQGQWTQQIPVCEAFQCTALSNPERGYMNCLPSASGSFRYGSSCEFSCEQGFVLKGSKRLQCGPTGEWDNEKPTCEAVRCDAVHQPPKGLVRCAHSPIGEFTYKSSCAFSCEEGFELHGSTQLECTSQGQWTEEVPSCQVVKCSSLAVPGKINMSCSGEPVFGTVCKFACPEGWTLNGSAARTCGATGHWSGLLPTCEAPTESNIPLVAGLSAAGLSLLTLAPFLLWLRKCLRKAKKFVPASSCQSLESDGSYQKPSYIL

As a reminder, the AC50 is the concentration giving half of the maximal activity seen. As for `CN(C)c1ccc(N=NS(=O)(=O)O)cc1`, the result in [1], in [2], in assay [4], in [5], in assay [6] and in [7] was inactive. For the same compound, the outcome in assay [8] was “inactive”; in assay [9] it was “inactive”; in assay [10] it was “inactive”; in assay [11] it was “inactive”; in assay [12] it was “inactive”; with CD40, CD40 (gene 958), “inactive”. Further, the result in assay [13], in assay [14], in [15] and in assay [16] was inactive. In assay [3], the AC50 was 3.79 µM (active).
With `CCn1nc(Cc2ccccc2)cc1C1CCN(C[C@H]2C[C@H](N(C)[C@@H](C(=O)O)C(C)C)C[C@@H]2c2cccc(F)c2)CC1`, the result in assay [1], in assay [3], in assay [17], in [4], in assay [5] and in assay [6] was inactive. The result in [7], in assay [8], in assay [9], in assay [10], in assay [11] and in assay [12] was inactive. The outcome with CD40, CD40 (gene 958) was “inactive”; in assay [18], “inactive”; in [13], “inactive”; in assay [14] it was “inactive”; in [15] it was “inactive”.
In the case of `Nc1cccc(N)c1`, the outcome in assay [1], in assay [2], in assay [3], in assay [4], in assay [5] and in [6] was inactive. Further, the outcome in assay [8] was “inactive”; in [9], “inactive”; in assay [10] it was “inactive”; in assay [11] it was “inactive”; in assay [12] it was “inactive”; with CD40, CD40 (gene 958), “inactive”. Moreover, the result in assay [13], in assay [14] and in assay [15] was inactive.
Turning to `CC(C)CCCCCCOC(=O)c1ccc(C(=O)OCCCCCCC(C)C)c(C(=O)OCCCCCCC(C)C)c1`, the outcome in assay [1], in assay [2], in [3], in [4], in assay [5] and in assay [6] was inactive. In addition, the outcome in assay [8] is “inactive”; in assay [9], “inactive”; in [10], “inactive”; in [11], “inactive”; in [12], “inactive”; in the assay with CD40, CD40 (gene 958), “inactive”. Besides, the outcome in assay [18], in assay [13], in [14] and in [15] was inactive.
